Data published in ChEMBL document CHEMBL1961873, “Compounds: GSK PKIS; Assays: Nanosyn kinase panel” (2012).

Key:
[1] = biological target: Ribosomal protein S6 kinase alpha-6 (Homo sapiens) (UniProt Q9UK32); settings: at 1 µM;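 also: each value is a mean inhibition of RSK4 from a GSK PKIS panel screen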
[2] = biological target: T1, Serine/threonine-protein kinase Sgk1 (Homo sapiens) (UniProt O00141); settings: at 0.1 µM
T1 sequence (whole entry): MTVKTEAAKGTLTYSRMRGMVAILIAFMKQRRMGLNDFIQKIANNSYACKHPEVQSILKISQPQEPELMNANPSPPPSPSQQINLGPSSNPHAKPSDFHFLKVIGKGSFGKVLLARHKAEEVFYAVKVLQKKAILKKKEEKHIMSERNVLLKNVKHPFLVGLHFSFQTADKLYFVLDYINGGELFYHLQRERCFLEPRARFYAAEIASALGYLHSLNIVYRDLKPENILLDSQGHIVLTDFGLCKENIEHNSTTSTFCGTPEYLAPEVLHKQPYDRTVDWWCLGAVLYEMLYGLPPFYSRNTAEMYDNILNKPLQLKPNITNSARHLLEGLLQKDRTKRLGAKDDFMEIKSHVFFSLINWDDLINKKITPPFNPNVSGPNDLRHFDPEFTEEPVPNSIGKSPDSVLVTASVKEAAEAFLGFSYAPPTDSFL

[3] = biological target: T1, Serine/threonine-protein kinase Sgk1 (Homo sapiens); settings: at 1 µM
[4] = biological target: T2, Serine/threonine-protein kinase Sgk2 (Homo sapiens) (UniProt Q9HBY8); settings: at 0.1 µM
T2 sequence (whole entry): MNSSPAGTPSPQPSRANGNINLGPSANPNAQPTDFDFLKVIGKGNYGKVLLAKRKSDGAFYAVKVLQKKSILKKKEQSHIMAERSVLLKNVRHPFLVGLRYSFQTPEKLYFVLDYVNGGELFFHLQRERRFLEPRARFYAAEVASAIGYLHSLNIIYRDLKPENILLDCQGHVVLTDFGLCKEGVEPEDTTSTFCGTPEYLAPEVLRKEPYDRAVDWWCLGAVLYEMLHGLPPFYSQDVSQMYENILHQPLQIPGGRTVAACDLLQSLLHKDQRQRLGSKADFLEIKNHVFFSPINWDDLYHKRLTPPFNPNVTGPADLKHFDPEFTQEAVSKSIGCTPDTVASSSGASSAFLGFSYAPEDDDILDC

[5] = biological target: T2, Serine/threonine-protein kinase Sgk2 (Homo sapiens); settings: at 1 µM
[6] = biological target: T3, Serine/threonine-protein kinase Sgk3 (Homo sapiens) (UniProt Q96BR1); settings: at 0.1 µM
T3 sequence (whole entry): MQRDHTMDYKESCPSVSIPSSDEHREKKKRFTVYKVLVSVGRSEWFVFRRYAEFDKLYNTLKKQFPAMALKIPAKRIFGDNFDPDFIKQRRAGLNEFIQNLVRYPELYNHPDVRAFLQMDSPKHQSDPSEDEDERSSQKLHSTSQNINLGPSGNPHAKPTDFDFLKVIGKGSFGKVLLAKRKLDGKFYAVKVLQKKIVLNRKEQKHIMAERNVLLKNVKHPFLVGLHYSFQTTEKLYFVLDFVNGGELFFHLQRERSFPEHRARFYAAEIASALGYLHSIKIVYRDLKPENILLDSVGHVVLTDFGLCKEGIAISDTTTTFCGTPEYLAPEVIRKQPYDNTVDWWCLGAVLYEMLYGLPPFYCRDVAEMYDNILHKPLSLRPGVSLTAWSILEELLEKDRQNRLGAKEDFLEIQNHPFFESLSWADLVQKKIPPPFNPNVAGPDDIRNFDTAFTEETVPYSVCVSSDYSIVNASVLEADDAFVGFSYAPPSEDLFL

[7] = biological target: T3, Serine/threonine-protein kinase Sgk3 (Homo sapiens); settings: at 1 µM
[8] = biological target: 5'-AMP-activated protein kinase catalytic subunit alpha-1 (Homo sapiens) (UniProt Q13131); settings: at 0.1 µM
Sequence of 5'-AMP-activated protein kinase catalytic subunit alpha-1 (Homo sapiens) (Q13131 whole entry, looked up): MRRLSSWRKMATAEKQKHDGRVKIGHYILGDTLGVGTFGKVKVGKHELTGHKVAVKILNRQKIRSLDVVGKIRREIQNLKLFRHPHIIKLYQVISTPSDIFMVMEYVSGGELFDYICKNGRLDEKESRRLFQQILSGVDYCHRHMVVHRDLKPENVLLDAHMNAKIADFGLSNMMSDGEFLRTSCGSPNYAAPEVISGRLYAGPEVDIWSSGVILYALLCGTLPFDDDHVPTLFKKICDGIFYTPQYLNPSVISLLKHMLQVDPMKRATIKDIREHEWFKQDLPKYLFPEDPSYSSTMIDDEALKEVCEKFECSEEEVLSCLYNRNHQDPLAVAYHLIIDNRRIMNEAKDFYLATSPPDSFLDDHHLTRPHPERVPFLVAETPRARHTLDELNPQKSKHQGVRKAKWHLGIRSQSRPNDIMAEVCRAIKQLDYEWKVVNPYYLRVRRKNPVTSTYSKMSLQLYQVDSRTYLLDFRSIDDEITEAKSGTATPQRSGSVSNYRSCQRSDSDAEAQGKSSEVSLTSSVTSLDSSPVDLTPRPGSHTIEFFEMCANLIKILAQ

[9] = biological target: 5'-AMP-activated protein kinase catalytic subunit alpha-1 (Homo sapiens) (UniProt Q13131); settings: at 1 µM
[10] = biological target: 5'-AMP-activated protein kinase catalytic subunit alpha-2 (Homo sapiens) (UniProt P54646); settings: at 0.1 µM
Sequence of 5'-AMP-activated protein kinase catalytic subunit alpha-2 (Homo sapiens) (P54646 whole entry, looked up): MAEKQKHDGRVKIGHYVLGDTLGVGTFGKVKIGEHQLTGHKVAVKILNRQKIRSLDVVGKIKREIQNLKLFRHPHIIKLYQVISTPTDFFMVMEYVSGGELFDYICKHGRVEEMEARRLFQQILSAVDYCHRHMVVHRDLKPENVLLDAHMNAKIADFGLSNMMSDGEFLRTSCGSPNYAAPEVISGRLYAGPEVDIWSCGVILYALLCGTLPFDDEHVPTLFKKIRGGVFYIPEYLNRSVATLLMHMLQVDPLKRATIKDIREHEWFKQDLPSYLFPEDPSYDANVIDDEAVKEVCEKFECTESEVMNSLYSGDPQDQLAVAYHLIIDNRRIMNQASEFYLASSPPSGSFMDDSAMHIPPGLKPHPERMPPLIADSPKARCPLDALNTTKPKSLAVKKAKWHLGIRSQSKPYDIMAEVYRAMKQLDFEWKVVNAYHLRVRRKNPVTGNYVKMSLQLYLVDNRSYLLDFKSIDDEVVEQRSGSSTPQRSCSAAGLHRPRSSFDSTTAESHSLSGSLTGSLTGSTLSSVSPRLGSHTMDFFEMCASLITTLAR

[11] = biological target: 5'-AMP-activated protein kinase catalytic subunit alpha-2 (Homo sapiens) (UniProt P54646); settings: at 1 µM
[12] = biological target: T4, NUAK family SNF1-like kinase 1 (Homo sapiens) (UniProt O60285); settings: at 0.1 µM
T4 sequence (whole entry): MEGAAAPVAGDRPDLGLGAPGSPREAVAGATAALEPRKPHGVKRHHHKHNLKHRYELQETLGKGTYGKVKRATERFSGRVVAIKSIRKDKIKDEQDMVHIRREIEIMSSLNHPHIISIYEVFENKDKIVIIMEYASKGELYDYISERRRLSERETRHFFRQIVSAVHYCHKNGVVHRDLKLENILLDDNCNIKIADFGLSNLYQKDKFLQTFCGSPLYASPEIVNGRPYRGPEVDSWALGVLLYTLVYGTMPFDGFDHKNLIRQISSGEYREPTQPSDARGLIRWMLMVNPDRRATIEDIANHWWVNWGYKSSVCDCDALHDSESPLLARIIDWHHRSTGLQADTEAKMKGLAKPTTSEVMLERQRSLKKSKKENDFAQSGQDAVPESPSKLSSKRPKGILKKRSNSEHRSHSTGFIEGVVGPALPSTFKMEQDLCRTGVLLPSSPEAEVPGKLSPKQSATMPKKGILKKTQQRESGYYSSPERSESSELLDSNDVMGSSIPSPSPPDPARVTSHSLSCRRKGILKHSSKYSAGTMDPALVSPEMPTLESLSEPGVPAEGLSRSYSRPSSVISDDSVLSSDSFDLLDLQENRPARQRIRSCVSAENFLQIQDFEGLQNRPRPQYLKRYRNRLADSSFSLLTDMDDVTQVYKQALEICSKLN

[13] = biological target: T4, NUAK family SNF1-like kinase 1 (Homo sapiens); settings: at 1 µM
[14] = biological target: T5, Serine/threonine-protein kinase BRSK1 (Homo sapiens) (UniProt Q8TDC3); settings: at 0.1 µM
T5 sequence (whole entry): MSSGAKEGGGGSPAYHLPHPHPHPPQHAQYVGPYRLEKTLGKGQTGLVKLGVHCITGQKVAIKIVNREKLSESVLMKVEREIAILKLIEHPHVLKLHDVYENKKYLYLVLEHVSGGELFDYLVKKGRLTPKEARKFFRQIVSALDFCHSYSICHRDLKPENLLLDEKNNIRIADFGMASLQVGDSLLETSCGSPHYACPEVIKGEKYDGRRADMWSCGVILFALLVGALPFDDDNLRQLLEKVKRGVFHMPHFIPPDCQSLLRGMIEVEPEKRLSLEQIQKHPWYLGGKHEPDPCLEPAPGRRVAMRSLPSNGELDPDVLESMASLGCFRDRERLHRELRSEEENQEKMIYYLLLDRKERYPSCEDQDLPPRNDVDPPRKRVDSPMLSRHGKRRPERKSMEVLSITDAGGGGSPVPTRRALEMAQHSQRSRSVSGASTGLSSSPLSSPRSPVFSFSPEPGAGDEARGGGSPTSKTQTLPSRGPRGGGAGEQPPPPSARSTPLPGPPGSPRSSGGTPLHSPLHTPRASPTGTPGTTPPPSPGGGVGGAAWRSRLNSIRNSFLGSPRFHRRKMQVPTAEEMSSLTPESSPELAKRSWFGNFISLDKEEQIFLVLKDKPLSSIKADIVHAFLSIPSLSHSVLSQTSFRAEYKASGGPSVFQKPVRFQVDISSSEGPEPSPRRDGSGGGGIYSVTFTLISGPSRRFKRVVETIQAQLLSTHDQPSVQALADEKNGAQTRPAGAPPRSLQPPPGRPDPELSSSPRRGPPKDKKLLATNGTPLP

[15] = biological target: T5, Serine/threonine-protein kinase BRSK1 (Homo sapiens); settings: at 1 µM
[16] = biological target: T6, Serine/threonine-protein kinase BRSK2 (Homo sapiens) (UniProt Q8IWQ3); settings: at 0.1 µM
T6 sequence (whole entry): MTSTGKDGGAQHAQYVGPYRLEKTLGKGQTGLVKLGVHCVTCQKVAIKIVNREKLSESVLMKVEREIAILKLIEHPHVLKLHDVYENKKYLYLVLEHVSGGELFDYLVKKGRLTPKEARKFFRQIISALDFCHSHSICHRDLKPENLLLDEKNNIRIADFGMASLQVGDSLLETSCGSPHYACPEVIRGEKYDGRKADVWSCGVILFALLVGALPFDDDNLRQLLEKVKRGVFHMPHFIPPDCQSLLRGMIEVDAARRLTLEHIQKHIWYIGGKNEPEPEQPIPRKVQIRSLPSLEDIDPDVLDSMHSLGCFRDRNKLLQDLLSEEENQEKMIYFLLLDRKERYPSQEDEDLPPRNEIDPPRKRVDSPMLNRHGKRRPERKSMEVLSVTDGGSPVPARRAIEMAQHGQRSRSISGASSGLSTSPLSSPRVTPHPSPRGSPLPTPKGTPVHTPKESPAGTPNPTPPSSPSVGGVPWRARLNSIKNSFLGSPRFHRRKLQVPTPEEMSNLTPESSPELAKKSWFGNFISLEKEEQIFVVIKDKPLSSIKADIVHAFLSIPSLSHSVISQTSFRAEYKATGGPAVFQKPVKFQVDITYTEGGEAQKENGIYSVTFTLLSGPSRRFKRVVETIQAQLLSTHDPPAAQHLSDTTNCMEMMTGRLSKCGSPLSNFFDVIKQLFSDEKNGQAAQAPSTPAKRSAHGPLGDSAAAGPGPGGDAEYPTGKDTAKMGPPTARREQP

[17] = biological target: T6, Serine/threonine-protein kinase BRSK2 (Homo sapiens); settings: at 1 µM
[18] = biological target: Calcium/calmodulin-dependent protein kinase type 1D (Homo sapiens) (UniProt Q8IU85); settings: at 0.1 µM
Sequence of Calcium/calmodulin-dependent protein kinase type 1D (Homo sapiens) (Q8IU85 whole entry, looked up): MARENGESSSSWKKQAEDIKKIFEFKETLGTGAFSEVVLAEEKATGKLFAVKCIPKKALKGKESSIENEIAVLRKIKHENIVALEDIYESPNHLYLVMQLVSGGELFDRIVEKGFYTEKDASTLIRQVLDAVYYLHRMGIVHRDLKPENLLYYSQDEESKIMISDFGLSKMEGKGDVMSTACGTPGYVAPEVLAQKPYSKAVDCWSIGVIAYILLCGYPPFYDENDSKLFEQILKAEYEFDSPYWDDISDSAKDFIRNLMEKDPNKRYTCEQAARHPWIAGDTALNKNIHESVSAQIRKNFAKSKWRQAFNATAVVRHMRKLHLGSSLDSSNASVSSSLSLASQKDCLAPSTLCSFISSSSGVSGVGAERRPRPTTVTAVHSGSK

[19] = biological target: Calcium/calmodulin-dependent protein kinase type 1D (Homo sapiens) (UniProt Q8IU85); settings: at 1 µM
[20] = biological target: Calcium/calmodulin-dependent protein kinase type II subunit alpha (Homo sapiens) (UniProt Q9UQM7); settings: at 0.1 µM;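 also: reported values are averages (mean inhibition of CAMK2A)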
Sequence of Calcium/calmodulin-dependent protein kinase type II subunit alpha (Homo sapiens) (Q9UQM7 whole entry): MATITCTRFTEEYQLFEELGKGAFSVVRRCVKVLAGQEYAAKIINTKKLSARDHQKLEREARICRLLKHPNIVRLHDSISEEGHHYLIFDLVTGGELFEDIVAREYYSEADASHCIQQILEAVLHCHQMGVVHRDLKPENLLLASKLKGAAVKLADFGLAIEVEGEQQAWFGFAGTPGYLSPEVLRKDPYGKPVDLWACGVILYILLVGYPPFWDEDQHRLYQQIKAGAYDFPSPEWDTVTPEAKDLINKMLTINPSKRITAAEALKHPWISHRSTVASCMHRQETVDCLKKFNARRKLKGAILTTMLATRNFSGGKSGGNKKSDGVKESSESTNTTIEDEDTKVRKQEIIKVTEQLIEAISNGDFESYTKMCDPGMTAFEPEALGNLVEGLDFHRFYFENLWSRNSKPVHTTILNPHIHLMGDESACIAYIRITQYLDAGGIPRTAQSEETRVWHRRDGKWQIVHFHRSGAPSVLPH

Sequence of Ribosomal protein S6 kinase alpha-6 (Homo sapiens) (Q9UK32 whole entry): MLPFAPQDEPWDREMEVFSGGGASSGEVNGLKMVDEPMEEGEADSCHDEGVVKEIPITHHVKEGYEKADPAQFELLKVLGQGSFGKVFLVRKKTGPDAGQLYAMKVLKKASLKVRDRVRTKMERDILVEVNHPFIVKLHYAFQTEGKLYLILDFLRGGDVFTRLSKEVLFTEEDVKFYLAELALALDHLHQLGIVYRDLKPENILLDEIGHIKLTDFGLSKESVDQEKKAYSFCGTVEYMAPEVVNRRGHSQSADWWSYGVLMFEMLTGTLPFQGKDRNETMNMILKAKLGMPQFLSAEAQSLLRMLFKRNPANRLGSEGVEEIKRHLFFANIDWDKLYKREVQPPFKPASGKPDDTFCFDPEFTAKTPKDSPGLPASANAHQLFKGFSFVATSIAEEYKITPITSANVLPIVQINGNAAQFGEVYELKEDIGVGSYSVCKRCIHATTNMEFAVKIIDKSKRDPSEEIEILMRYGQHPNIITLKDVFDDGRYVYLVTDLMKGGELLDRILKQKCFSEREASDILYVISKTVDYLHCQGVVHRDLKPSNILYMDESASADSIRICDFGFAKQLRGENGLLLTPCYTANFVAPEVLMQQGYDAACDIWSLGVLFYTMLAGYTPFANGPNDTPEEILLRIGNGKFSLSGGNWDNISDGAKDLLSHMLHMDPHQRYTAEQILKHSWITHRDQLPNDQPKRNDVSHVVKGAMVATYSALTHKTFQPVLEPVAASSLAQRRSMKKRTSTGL

Row | Compound | inhibition [1] | inhibition [2] | inhibition [3] | inhibition [4] | inhibition [5] | inhibition [6] | inhibition [7] | inhibition [8] | inhibition [9] | inhibition [10] | inhibition [11] | inhibition [12] | inhibition [13] | inhibition [14] | inhibition [15] | inhibition [16] | inhibition [17] | inhibition [18] | inhibition [19] | inhibition [20]
1 | CC1=C(C(=O)Nc2ccc3[nH]ncc3c2)C(c2ccc(Cl)c(Cl)c2)CC(=O)N1 (centres undefined) | 5.82% | 0.54% | 6.57% | 0.96% | 8.76% | 1.38% | 10.8% | 6.35% | 34.8% | 1.12% | 7.05% | -0.25% | 14.9% | 1.14% | 10.1% | 1.61% | 15.5% | -0.31% | 1.37% | 1.87%
2 | Cc1nnc(-c2ccc(C)c(-c3ccc(C(=O)Nc4cccc(C#N)c4)cc3)c2)o1 | 1.23% | 0.29% | 4.49% | -1.98% | 0.76% | 1.01% | 3.55% | 2.8% | 2.03% | -0.06% | 2.95% | 2.98% | 2.37% | 0.93% | 1.01% | 2.39% | 4.23% | 0.65% | 0.26% | 1.97%
3 | NCc1ccc(-c2nc(-c3ccc(Cl)c(O)c3)c(-c3ccncc3)[nH]2)cc1 | 0.03% | 0.62% | 0.21% | 0.15% |  | -0.56% | -0.81% | 0.17% | -1.38% | -2.35% | 3.06% | 1.84% | 3.79% | 0.1% | 0.59% | -0.21% | 1.33% | 0.15% | 0.23% | 0.76%
